Laboratory results published in the supplement of paper PMC7724964.

T1: TSG101 1-145 UEV (domain begin residue: 1, domain end residue: 145), Q99816
T1 chain: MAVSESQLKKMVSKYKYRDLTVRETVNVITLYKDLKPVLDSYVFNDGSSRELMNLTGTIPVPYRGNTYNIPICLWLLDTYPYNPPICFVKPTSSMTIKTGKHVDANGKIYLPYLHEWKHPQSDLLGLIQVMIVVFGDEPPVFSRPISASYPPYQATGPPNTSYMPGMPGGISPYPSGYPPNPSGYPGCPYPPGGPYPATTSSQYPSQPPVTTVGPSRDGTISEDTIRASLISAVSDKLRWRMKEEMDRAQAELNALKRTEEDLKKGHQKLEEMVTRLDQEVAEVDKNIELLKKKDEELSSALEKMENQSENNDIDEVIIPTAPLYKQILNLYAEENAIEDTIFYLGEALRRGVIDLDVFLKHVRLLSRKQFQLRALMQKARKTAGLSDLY

T2: TRIM11 268-461 SPRY (domain begin residue: 268, domain end residue: 461), Q96F44
T2 chain: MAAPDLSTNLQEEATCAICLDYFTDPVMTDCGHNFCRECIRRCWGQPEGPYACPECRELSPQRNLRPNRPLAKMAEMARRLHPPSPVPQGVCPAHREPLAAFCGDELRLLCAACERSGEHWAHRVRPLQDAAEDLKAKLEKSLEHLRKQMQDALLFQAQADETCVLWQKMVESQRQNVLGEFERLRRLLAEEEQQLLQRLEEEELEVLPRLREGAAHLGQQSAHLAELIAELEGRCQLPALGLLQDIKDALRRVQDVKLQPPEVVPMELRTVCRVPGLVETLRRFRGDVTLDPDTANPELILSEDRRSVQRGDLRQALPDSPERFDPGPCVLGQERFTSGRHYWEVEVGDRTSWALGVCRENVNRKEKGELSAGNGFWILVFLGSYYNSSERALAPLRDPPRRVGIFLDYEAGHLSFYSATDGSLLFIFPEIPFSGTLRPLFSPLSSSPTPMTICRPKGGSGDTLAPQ

T3: TOM1L1 1-150 VHS (domain begin residue: 1, domain end residue: 150), O75674
T3 chain: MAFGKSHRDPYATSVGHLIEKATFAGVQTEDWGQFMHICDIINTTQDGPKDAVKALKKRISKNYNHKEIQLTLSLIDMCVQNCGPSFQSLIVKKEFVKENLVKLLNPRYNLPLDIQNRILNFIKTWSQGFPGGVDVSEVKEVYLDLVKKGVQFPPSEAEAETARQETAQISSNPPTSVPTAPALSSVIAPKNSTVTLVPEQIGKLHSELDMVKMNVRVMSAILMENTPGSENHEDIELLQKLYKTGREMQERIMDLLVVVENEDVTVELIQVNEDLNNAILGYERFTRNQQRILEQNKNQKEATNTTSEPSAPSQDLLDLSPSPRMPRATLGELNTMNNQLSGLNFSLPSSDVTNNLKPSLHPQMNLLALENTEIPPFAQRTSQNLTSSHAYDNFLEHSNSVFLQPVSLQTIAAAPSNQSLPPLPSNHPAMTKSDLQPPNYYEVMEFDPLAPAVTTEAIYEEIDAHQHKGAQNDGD

T4: TOM1L2 1-153 VHS (domain begin residue: 1, domain end residue: 153), Q6ZVM7
T4 chain: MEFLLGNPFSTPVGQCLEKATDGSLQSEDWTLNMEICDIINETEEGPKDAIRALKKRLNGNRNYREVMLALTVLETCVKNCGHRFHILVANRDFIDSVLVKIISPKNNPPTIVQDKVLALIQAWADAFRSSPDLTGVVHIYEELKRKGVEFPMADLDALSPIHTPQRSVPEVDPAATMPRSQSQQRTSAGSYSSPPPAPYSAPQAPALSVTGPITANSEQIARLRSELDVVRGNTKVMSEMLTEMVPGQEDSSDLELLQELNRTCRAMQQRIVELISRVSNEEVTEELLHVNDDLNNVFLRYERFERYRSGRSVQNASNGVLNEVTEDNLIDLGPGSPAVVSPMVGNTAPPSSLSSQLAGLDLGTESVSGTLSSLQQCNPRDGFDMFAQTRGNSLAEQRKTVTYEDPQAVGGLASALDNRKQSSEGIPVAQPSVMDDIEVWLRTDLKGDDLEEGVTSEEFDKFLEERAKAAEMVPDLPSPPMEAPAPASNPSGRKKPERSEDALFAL

T5: TRIM39 319-514 SPRY (domain begin residue: 319, domain end residue: 514), Q9HCM9
T5 chain: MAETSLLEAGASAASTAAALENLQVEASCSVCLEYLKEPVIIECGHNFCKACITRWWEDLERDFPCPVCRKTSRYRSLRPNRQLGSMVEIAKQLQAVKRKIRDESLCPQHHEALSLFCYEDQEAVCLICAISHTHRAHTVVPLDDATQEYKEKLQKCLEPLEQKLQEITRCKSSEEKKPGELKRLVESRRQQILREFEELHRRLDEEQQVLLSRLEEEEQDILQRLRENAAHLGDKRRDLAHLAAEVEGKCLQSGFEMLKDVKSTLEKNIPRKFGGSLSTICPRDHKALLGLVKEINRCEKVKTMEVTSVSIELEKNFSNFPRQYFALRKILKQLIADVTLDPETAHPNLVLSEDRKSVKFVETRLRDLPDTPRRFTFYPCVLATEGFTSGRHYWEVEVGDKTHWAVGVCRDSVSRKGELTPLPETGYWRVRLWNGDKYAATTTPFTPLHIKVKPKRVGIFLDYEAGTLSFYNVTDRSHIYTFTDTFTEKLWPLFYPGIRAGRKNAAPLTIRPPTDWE

T6: TRIM10 292-481 SPRY (domain begin residue: 292, domain end residue: 481), Q9UDY6
T6 chain: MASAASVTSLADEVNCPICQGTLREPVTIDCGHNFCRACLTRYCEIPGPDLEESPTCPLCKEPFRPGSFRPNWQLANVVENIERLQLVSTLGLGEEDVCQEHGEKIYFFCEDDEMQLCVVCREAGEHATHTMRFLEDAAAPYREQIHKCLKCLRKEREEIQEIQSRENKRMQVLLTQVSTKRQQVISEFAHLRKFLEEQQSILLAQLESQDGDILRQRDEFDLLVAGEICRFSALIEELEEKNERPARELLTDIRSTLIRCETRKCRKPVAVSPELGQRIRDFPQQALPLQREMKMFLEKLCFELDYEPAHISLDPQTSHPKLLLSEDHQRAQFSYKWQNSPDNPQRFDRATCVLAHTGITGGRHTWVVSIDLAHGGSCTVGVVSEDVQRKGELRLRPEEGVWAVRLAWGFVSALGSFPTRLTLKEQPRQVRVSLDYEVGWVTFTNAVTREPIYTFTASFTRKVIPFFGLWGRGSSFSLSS


Molecular target: T1, TSG101 1-145 UEV (domain begin residue: …
Assay: phage ELISA signal ratio (GST-PRM binding over GST background); higher = stronger binding of peptide-phage to the PRM
Summary of the method: (§1)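 Human peptide recognition domains were expressed in 96-well plates as fusions to the C-terminus of glutathione S-transferase (GST) and selected against an M13 phage library displaying randomized hexadecapeptides, cysteine-free and glycine-flanked, on the gene-8 major coat protein. Five selection rounds were run, and approximately 48 individual clones from rounds 4 and 5 were tested by phage ELISA. Each value is the ELISA signal on the GST-domain fusion divided by the signal on GST alone. Positive clones were sequenced.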

Row | Binder | phage ELISA signal ratio
1 | TDFTYAHAYNPHFIVS | 5.82
2 | YLWFSPAPSAPIWQWV | 5.56
3 | FPYNPHWDMLQQETTV | 3.09

Molecular target: T2, TRIM11 268-461 SPRY (domain begin …
Assay: as above
Summary of the method: as §1

Row | Binder | phage ELISA signal ratio
4 | QVFWYPQAEEWPWFLD | 34.5
5 | TGNVFQFMDPPQWLTH | 29.9
6 | WYEDGWWTPHRMEQTR | 30
7 | HRFVYMEQLPSWLFAV | 23
8 | ELTTFHFYKEAPVWVI | 31.5
9 | PFTYYSSEMYPWYIFG | 11.1
10 | QFFLFQSAPSWVLQPI | 13.8
11 | VGTFMFGEMPSWVVST | 19.6
12 | VFEFMDRADWPDWVMM | 20.4
13 | TELPFTYMTRIPSWVW | 30
14 | KVNTFHFMDPPDWLTH | 14.3
15 | GFFQFQALPEWIVYMN | 12.6

Molecular target: T3, TOM1L1 1-150 VHS (domain begin residue: …
Assay: as above
Summary of the method: as §1

Row | Binder | phage ELISA signal ratio
16 | VSEGQWRPSYLWWTDD | 4.64
17 | ETDKWVPSYLWWANYS | 16.8
18 | QHDWAPSYLWWDEWTM | 20.5
19 | ADGWGWYENWVWPASM | 4.28
20 | FVDWDIPSWWFQQVTS | 15.1
21 | YQMSWMPSEIWWLNYV | 9.38
22 | NNNWWMQWHVEEHEME | 4.26
23 | DDHLWHPSFKWWDEYV | 15.8
24 | WDEEDDHWWEHFFWFQ | 12.6
25 | DMLDWSWTEEVELWFQ | 24.5
26 | DFTWLHSEKWWPEEWG | 14.3
27 | IEWEWLDSKEWWPKEF | 32.5
28 | LEWTWYDTWTWPEESQ | 22

The binders below were run against TRIM25 439-630 SPRY (domain begin residue: 439, domain end residue: 630), Q14258 in the same assay as above.
Sequence of TRIM25 439-630 SPRY (domain begin residue: 439, domain end residue: 630), Q14258 (Q14258 whole entry): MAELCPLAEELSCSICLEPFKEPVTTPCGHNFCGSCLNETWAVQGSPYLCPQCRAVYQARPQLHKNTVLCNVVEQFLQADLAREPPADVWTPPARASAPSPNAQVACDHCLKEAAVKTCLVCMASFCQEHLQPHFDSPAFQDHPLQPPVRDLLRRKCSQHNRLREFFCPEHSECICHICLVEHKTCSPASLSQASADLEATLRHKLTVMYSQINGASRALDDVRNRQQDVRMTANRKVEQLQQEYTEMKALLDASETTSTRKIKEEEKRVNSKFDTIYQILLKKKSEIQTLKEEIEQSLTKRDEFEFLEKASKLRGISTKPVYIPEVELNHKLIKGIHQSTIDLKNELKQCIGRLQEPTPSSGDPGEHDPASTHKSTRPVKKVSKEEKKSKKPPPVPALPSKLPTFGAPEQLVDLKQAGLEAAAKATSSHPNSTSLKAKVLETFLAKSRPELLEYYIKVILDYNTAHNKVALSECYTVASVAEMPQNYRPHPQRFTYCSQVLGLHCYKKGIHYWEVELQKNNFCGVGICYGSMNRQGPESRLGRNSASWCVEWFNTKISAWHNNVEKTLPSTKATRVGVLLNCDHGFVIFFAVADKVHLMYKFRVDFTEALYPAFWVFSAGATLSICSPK
Summary of the method: as §1

Row | Binder | phage ELISA signal ratio
29 | FETPWQIEDVWGMAGF | 27.1
30 | TVFWDGMYDWPVEMDI | 21
31 | MDWYDMYGTTWDMIPG | 10.7
32 | FEDGWMYQDFLKAPET | 9.36
33 | WDDGFMEYGALPHEQM | 12.3
34 | MPDGWWDQYSWEHIAE | 15.7
35 | VVGDGMAFERWFQDFE | 14.5

Each binder was assayed against TRIM21 268-465 SPRY (domain begin residue: 268, domain end residue: 465), P19474 in the same assay as above.
Sequence of TRIM21 268-465 SPRY (domain begin residue: 268, domain end residue: 465), P19474 (P19474 whole entry): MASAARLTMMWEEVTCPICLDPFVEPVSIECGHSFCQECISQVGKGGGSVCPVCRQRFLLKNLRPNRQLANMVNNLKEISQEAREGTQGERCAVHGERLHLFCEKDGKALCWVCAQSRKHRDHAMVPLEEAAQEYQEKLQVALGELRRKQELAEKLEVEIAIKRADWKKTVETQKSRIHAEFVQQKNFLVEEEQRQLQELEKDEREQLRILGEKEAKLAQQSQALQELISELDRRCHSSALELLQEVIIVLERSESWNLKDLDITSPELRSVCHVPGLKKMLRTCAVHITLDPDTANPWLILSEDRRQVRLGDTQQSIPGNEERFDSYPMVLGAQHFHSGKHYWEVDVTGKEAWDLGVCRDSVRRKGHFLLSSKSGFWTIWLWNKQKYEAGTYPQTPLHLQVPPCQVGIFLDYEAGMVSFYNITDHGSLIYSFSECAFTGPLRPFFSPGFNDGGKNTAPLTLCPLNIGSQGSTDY
Summary of the method: as §1

Row | Binder | phage ELISA signal ratio
36 | MHDDLDWVHHMAVPQV | 27.1
37 | WEMTLMEEAWATKFEV | 29.9
38 | FEDGWMYQDFLKAPET | 14.1

Molecular target: T4, TOM1L2 1-153 VHS (domain begin residue: …
Assay: as above
Summary of the method: as §1

Row | Binder | phage ELISA signal ratio
39 | QTPLEAFWEAYDSISW | 23.1
40 | TEMWTPAQQALWAYIT | 8.79
41 | IEIPWTQEFIQHWTQG | 18.4
42 | KWNDDDWWTYFVSQVE | 20.3
43 | LPPHWFDEMYSITAMY | 7.51
44 | AFENNQQAILQYMMDV | 22.7
45 | MMFAGLGTPNPYEVTT | 16.9
46 | YQDWDWDPEMKRMVVS | 4.04
47 | DRKLSQQELALWAYII | 27.7
48 | GLASYFADNYHLIFSE | 22.4

These binders were tested against TRIM30 281-496 SPRY (domain begin residue: 281, domain end residue: 496) in the same assay as above.
Summary of the method: as §1

Row | Binder | phage ELISA signal ratio
49 | WDWQTDYGYWEDFVPV | 4.08
50 | DVIPWDTWNFWREQDF | 9.37

The binders below were run against TOM1 1-153 VHS (domain begin residue: 1, domain end residue: 153), O60784 in the same assay as above.
Sequence of TOM1 1-153 VHS (domain begin residue: 1, domain end residue: 153), O60784 (O60784 whole entry): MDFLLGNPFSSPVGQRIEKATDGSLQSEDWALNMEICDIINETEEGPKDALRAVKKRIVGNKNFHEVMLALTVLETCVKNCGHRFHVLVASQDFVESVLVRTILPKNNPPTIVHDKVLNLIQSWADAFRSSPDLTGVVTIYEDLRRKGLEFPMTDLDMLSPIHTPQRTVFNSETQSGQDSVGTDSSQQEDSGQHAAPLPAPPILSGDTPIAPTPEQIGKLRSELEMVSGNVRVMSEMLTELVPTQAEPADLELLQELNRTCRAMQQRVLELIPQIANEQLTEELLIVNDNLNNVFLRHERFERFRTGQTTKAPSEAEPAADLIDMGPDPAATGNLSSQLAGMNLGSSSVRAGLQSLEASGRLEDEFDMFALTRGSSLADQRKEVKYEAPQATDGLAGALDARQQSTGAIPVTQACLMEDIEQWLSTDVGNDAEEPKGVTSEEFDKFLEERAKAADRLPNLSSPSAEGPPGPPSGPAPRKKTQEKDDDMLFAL
Summary of the method: as §1

Row | Binder | phage ELISA signal ratio
51 | QVWWEAYEKRLHVETE | 8.09
52 | NSWWLDYEERATLHGD | 9.5
53 | EWWLSYDPHWVETISA | 5.42

Molecular target: T5, TRIM39 319-514 SPRY (domain begin …
Assay: as above
Summary of the method: as §1

Row | Binder | phage ELISA signal ratio
54 | GWYEMEGWGMPKDIET | 3.7

The binders below were run against TRIM7 324-511 SPRY (domain begin residue: 324, domain end residue: 511), Q9C029 in the same assay as above.
Summary of the method: as §1

Row | Binder | phage ELISA signal ratio
55 | MTMDFHPDWWDVADQW | 29.6
56 | GLVYYDVPFDFGVIDW | 13.2
57 | LERKIAWAQQLWKYFV | 6.97

Molecular target: T6, TRIM10 292-481 SPRY (domain begin …
Assay: as above
Summary of the method: as §1

Row | Binder | phage ELISA signal ratio
58 | WEDGWLIPNAQDFQGM | 3.64
